# Assay outcomes deposited in PubChem by National Center for Advancing Translational Sciences (NCATS).
# Hits are enriched below; roughly 10% of the tested compounds scored in any of these assays.
# NIH3T3 tox – cytotoxic compounds in NIH 3T3 cells | 4.3% of 94,000 active | Potency, µM (top dose mostly 96.7 µM), for the others: at the highest dose activity change, negative = cytotoxicity, most hits filed as inhibitors | NIH 3T3 viability, CellTiter-Glo ATP luminescence, 48-72 h | AID 1345082; note: nearly all actives have a fitted effect of over 55% in size
#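 Cytotoxicity was measured by CellTiter-Glo ATP luminescence after 48 or 72 h compound exposure at 37 °C. Mouse NIH 3T3 fibroblasts were seeded at 400 cells/well and dosed by 23 nL pin transfer.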
# GPT2 inhibitor – inhibitors of human GPT2 alanine aminotransferase; Recombinant GPT2, coupled pyruvate oxidase/HRP Amplex Red fluorescence; AID 1671188; Potency, µM (doses to about 57.7 µM), for the others: at the highest dose activity change, negative = inhibition, hits mostly inhibitors; 0.25% of 100,000 active; note: nearly all actives have a fitted effect of over 60% in size
#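 GPT2 10ng/uL, a-KG 250uM, L-Ala 2mM, HEPES pH7.5 + 0.0001% Tween; 30 min RT. Then Amplex mix (PO/HRP/ThPP), 30 min RT dark, fluorescence. AOA 50uM used as positive control.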
# Luciferase inh – inhibitors of firefly (Photinus pyralis) luciferase; P08659; purified P. pyralis luciferase, luminescence, biochemical; Potency, µM (titrated, usually from 115 µM), most hits filed as inhibitors; 2.5% of 76,000 active; AID 1347043; note: nearly all actives have a fitted effect of over 65% in size
#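 Purified P. pyralis luciferase (10nM final) in 50mM Tris acetate pH 7.5, 10mM Mg acetate, 0.01% Tween-20, 0.05% BSA with 10uM D-luciferin and 10uM ATP. Compounds titrated qHTS. Luminescence imaged on CCD.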
# NPR1 antag – human Npr1 receptor antagonism | Potency, µM (titrated, usually from 46.3 µM), for the others: at the top dose activity change, negative = inhibition, actives largely listed as inhibitors | 1.6% of 76,000 active | P16066 | HEK293 hNpr1 GloSensor cGMP, ANP-stimulated luminescence; calls by dose curve; note: nearly all actives have a fitted effect of over 60% in size
#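 HEK293 cells stably expressing human Npr1 and cGMP GloSensor pGS-40F, loaded 2 h with 2% GloSensor reagent, given compound 30 min at room temperature. Luminescence read before and 20 min after 0.1 nM hNppA.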
# HEK293 tox – HEK 293 cell cytotoxicity. Potency, µM (highest dose often 115 µM), inactives show at the top dose activity change, negative = cytotoxicity, actives largely listed as inhibitors. HEK 293 viability, ATP luminescence (CellTiter-Glo), 48-72 h. 6.6% of 94,000 active; note: nearly all actives have a fitted effect of over 60% in size
#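 Cytotoxicity was scored by loss of ATP-coupled luminescence (CellTiter-Glo) in HEK 293 cells. Compound treatment ran 48 or 72 hr at 37 degree Celsius, 5% CO2, 95% humidity.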
# Starred values were filed as active, the others as inactive; i = inactive; ? = inconclusive; · = no result given; ! = not confirmed by another sample; [ ] = remark or other dose. Unless noted, calls come from the whole dose curve; as a rule, active = well fitted curve in the direction sought with a large enough effect; inconclusive = small, poorly fitted or top-dose-only effect, or another doubt; inactive = no such curve, though single readings can be large; an effect the other way counts as inactive or inconclusive. % is set by controls: 0 for no effect and ±100 for the full control effect; potency is the fitted concentration of half-maximal effect.
SMILES,NIH3T3 tox,GPT2 inhibitor,Luciferase inh,NPR1 antag,HEK293 tox
Cc1c(-c2ccnn2C)cc(C(=O)NCc2ccc(S(C)(=O)=O)cn2)c(=O)n1-c1cccc(C(F)(F)F)c1,·,0%,·,·,·
O=C(Nc1ccc(F)cc1F)C1(CCO)CCN(c2ncccn2)C1 (stereo not given),-18%,-6%,i,1%,?
CNC(=O)[C@H]1C[C@]2(CCCCN(CCO)C2=O)N(C(=O)CC(C)(C)C)[C@H]1c1ccccc1,?,·,·,·,-8%
O=C(NC1CN(c2ccnc3ccnn23)C1)C1CCCC1,0%[138 µM],-2%[88.5 µM],·,·,i
O=C(C1CCN([S+](=O)([O-])c2cccc(C(F)(F)F)c2)CC1)N1CCC(N2Cc3cccn3C2=O)CC1,?,i,·,·,?
CCN1CCN(C(=O)c2nc3sccn3c2-c2cccc(OC)c2)CC1,-6%,-1%,·,·,i
O=C(C1CCOCC1)N1CC(Oc2cccc(-c3nc(-c4ccccc4)no3)c2)C1,?,2%,18µM*,4%,?
CN1CCCCCCN(C(=O)COc2ccccc2)[C@H]2CCC[C@H]2C1=O,-11%,2%,i,-4%,-21%
Cc1ccccc1Nc1cnc2ccc(N3CCOCC3)nn12,?,?,i,?,56µM*
COc1ccccc1CN1CC(c2noc(-c3ccc(C)cc3C)n2)CC1=O (stereo not given),?,i,i,-16%,40µM*
COc1cccc(OCC(=O)c2ccc3c(c2)N(CCCC(=O)NCc2ccccc2)C(=O)CO3)c1,40µM*,-9%,i,-2%,?
COc1ccc(C(=O)NC[C@@H]2C=C(C)[C@H](CC(=O)O)C[C@H]2C(C)C)cc1,35µM*,i,i,2%[70.6 µM],-7%[172 µM]
COc1ccc(-n2c(=O)c(C(=O)NCCc3ccc(F)cc3)nc3cccnc32)cc1,-15%,i,·,·,-3%
O=C(NC1CCN(Cc2cccc(-c3ccc(F)c(F)c3)c2)CC1)c1ccccc1Cl,?,3%,·,·,?
C#CCNC[C@@H]1C=C(C)[C@H](Cc2nnc(Cc3c[nH]c4ccccc34)o2)C[C@H]1C(C)C,?,2%[88.5 µM],i,-13%[70.6 µM],50µM*
Cc1cc(-c2cc3c(cn2)CN(Cc2cccc(F)c2)CCN3)ccn1,?,-1%[88.5 µM],16µM*,-24%[70.6 µM],71µM*
CCn1cc(S(=O)(=O)N2CC3(CCCCC3)CC2COc2ccc(OC)cc2)cn1 (stereo not given),?,i,·,·,32µM*
CN(Cc1ccc(F)cc1)c1ccc2ncc(Nc3cccc(O)c3)n2n1,?,?,i,?,63µM*
COc1ccccc1-c1ccc(CN2CCC(NC(=O)C3CCCCC3)C2)cc1 (stereo not given),32µM*!,·,·,·,?
Cc1nc2c(c(-c3ccc(Cl)cc3)n1)CN([S+](=O)([O-])c1ccccc1)CC2,?,i,i,-4%,5%
O=c1cc(-c2cccnc2)oc2c(NCc3ccc(F)cc3)nccc12,50µM*,3%[88.5 µM],i,-5%[70.6 µM],-58%[172 µM]
O=C(Nc1ccc(Oc2cccnc2)cc1)C1CCN(CCCc2ccccc2)CC1,?,0%,i,-12%,25µM*
CCC(=O)N1CCc2c(C(=O)Nc3ccc(C)cc3)cccc21,-24%,3%,i,0%,-23%
Cc1ccc(NC(=O)Cn2c(-c3ccc(F)cc3)nc(C)c(CCO)c2=O)c(Cl)c1,-23%,i,i,-13%,?
O=C(NC1CCN(c2ccnc3ccnn23)C1)c1ccc(F)cc1 (stereo not given),-38%[138 µM],i,·,·,?
SMILES,NIH3T3 tox,GPT2 inhibitor,Luciferase inh,NPR1 antag,HEK293 tox
O=C(CNC(=O)c1cccc(-c2ccc(C(F)(F)F)cc2)c1)NCCC1CCCCC1,22µM*,i,·,·,22µM*
COc1ccc(CN2C[C@@H]3C[C@@H](C(N)=O)N(C(=O)CC4CCCC4)c4cccc(c43)C2=O)cc1,?,-8%[27.3 µM],·,·,?
CC(=O)Oc1c(-c2ccc(NC(=O)C3CC3)cc2)c(-c2ccc3c(c2)OCO3)nn1-c1cccc(C)c1,?,14µM*,i,-5%,?
CCOC(=O)[C@@H]1[C@@H](OC)C(=O)N(C)C12CCN(S(=O)(=O)c1ccc(NC(C)=O)cc1)CC2,?,·,·,·,3%
O=C(NCCCc1ccccc1)c1nc2cccnc2n(CCc2ccccc2)c1=O,?,i,·,·,?
Cn1cnc(S(=O)(=O)N2CCCOCCNC(=O)[C@@H]3CCC[C@@H]32)c1,-6%,i,i,-2%,i
O=C1CCN(CC(O)Cc2ccccc2)c2ccc(F)cc2CN1Cc1ccccc1 (stereo not given),?,·,·,·,32µM*
Cc1nnc(-c2cc(-c3cnn(C)c3)ccn2)n1Cc1ccccc1,45µM*,2%[88.5 µM],i,6%[70.6 µM],-15%[172 µM]
Fc1cccc(-c2cc3c(cn2)CN(Cc2ccncc2)CCN3)c1,-23%[138 µM],-4%[88.5 µM],40µM*,-23%[70.6 µM],?
Cc1noc2c(Nc3ccc(N4CCOCC4)cc3)cc(-c3cccs3)nc12,?,?,i,-18%[70.6 µM],?
CCc1n[nH]c(CC2CCN(C(=O)Cc3c[nH]c4ccccc34)CC2)n1,i,i,i,3%,i
CC(=O)N1CCN(c2ccnc(-c3nnc(C)n3-c3ccccc3)c2)CC1,89µM*,-4%[88.5 µM],i,-1%[70.6 µM],2%[172 µM]
Cc1[nH]ncc1CNC(=O)CN1CCCc2nc(-c3ccccc3)ncc2C1=O,-15%,i,i,-1%,-15%
CCOc1ccccc1CN1CCC2(CCN(C(=O)OC)CC2)Oc2ccccc21,?,i,i,0%,?
O=c1c2nc(N3CCC(c4ccccc4)CC3)ccc2ncn1Cc1ccccn1,-28%[138 µM],-1%[88.5 µM],63µM*,5%[70.6 µM],?
NCc1ccc(-c2cc(C(F)(F)F)ccc2Cl)cc1,25µM*,i,·,·,28µM*
COc1ccc(-c2nc(-c3ccccc3)nc3c2CN(C(=O)c2ccc(C(F)(F)F)cc2)CC3)cc1,-9%,-3%,i,3%,?
COc1ccc(-c2ccc(C(=O)Nc3cccc(Cl)c3)c(Cl)c2)nn1,-17%,·,·,·,?
